Source: the supplement of paper PMC10849652
Of roughly 8,800 targets only a part is listed; those with a hit were picked by preference. About 0.5% of all pairs of compound and target were hits.

How the values were obtained:
Assay in all cases: log2 fold change, soluble protein after heating vs DMSO (PISA); higher = thermal stabilisation; K562 lysate, 10 uM; active = over 0.2 and 3.5 SD of the protein, either way, in both replicates (recomputed)
[1] = compound: C1=CC=C(C=C1)[C@H](COC2=CC3=C(C=C2)NC(=O)N3)NC(=O)C4=CC=CN(C4=O)CC5=CC(=C(C=C5)F)F
Method in brief: (§1)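 Pellets of K562 cells were dounce-homogenised in PBS pH 7.4 with 1 mM MgCl2, and the crude extract was held at 1 mg/mL protein for a 30 min treatment with 10 μM compound. Aliquots were heated for 3 min over 48°C-58°C and pooled before NP-40 was added to 0.5% at 4°C. The supernatant from 21,000xg for 90 min was quantified by TMTpro 16plex LC-MS/MS with channel sums equalised. Values are reported from duplicates as log-two fold change in thermal stability relative to solvent controls.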

[2] = compound: CC1=C(SC2=C1C(=N[C@H](C3=NN=C(N32)C)CC(=O)N)C4=CC=C(C=C4)Cl)C
Method in brief: as §1

[3] = compound: CC1=C2C(=CC=C1)N=C(N(C2=O)C3=CC=CC=C3C)CN4C=NC5=C(N=CN=C54)N
Method in brief: as §1

[4] = compound: Cc1sc2c(c1C)C(c1ccc(Cl)cc1)=N[C@@H](CC(=O)OC(C)(C)C)c1nnc(C)n1-2
Method in brief: as §1

[5] = compound: c1ccc([C@@H]2C[C@H]2NC2CCNCC2)cc1
Method in brief: as §1

Measured: log2 fold change

GALK1 isoform 2 (UniProt P51570)
inactive: [1] 0.014 | [2] 0.027 | [3] 0.035 | [4] 0.006 | [5] 0.073

ELF2 (UniProt Q15723)
inactive: [1] -0.162 | [2] -0.074 | [3] 0.044 | [4] -0.005 | [5] 0.013

EIF2B3 (UniProt Q9NR50)
inactive: [1] -0.047 | [2] 0.008 | [3] -0.01 | [4] 0.004 | [5] 0.107

DTWD1 (UniProt Q8N5C7)
inactive: [1] -0.003 | [2] 0.075 | [3] -0.004 | [4] 0.039 | [5] 0.095

ENO2 (UniProt P09104)
UniProt P09104, sequence (P09104 whole entry, looked up): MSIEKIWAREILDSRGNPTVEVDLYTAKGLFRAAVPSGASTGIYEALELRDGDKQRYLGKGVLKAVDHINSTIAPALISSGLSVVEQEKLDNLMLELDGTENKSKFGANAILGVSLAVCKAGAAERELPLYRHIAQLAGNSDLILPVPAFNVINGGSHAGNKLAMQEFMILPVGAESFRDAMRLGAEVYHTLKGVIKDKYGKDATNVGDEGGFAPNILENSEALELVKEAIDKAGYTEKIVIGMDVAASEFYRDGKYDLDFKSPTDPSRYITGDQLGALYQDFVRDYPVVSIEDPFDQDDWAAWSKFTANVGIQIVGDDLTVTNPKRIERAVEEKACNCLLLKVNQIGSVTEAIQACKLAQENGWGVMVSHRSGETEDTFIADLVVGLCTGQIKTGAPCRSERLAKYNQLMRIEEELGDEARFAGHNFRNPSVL
inactive: [1] 0.019 | [2] -0.122 | [3] 0.037 | [4] -0.009 | [5] -0.153

EXOC5 (UniProt O00471)
inactive: [1] -0.065 | [2] -0.002 | [3] 0.068 | [4] -0.023 | [5] 0.035

FXR2 (UniProt P51116)
UniProt P51116, sequence (P51116 whole entry, looked up): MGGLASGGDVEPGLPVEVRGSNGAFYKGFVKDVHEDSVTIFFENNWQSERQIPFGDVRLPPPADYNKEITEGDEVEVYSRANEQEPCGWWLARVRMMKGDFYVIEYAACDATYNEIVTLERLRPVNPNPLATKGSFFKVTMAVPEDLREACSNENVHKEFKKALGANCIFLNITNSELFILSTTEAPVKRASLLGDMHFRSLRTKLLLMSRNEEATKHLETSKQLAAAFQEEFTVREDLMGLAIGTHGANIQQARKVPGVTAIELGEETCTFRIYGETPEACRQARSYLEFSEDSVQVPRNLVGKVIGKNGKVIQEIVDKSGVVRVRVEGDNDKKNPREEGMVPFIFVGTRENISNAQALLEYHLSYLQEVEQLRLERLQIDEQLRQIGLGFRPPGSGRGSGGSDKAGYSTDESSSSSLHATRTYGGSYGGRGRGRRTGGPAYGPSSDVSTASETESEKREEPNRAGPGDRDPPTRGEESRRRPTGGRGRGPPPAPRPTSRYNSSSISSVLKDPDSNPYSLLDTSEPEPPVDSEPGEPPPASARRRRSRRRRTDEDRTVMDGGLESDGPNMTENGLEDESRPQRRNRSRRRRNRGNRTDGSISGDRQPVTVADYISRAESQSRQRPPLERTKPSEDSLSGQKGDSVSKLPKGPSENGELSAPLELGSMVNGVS
inactive: [1] -0.021 | [2] -0.011 | [3] 0.032 | [4] -0.014 | [5] 0.054

EIF2B4 (UniProt Q9UI10)
UniProt Q9UI10, sequence (Q9UI10 whole entry, looked up): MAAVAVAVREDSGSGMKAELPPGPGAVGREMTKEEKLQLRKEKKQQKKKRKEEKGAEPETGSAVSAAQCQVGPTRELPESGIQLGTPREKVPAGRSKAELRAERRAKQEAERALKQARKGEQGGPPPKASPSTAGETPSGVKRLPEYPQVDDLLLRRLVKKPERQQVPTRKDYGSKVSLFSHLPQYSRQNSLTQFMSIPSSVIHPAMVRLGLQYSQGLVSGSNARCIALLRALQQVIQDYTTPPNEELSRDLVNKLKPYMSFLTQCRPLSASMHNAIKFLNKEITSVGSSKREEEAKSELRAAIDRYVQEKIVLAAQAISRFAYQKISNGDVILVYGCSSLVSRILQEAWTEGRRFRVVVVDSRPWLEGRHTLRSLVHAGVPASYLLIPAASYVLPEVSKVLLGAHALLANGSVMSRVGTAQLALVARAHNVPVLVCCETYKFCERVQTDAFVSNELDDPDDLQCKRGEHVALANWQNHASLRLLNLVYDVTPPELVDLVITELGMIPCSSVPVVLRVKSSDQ
inactive: [1] 0.028 | [2] 0.079 | [3] -0.005 | [4] -0.224

FAM118A (UniProt Q9NWS6)
inactive: [1] -0.028 | [2] -0.033 | [3] -0.021 | [4] -0.108 | [5] -0.015

GFPT1 (UniProt Q06210)
inactive: [1] -0.021 | [2] -0.001 | [3] 0.021 | [4] 0.019 | [5] 0.058

FDFT1 (UniProt P37268)
active: [2] 0.268
inactive: [1] -0.045 | [3] 0 | [4] 0.107 | [5] -0.047

FARSA (UniProt Q9Y285)
inactive: [1] 0.028 | [2] 0.171 | [3] -0.003 | [4] -0.028 | [5] -0.009

FNBP1L (UniProt Q5T0N5)
inactive: [1] -0.082 | [2] -0.009 | [3] 0.012 | [4] -0.032 | [5] 0.029

FLT4 (UniProt P35916)
UniProt P35916, sequence (P35916 whole entry, looked up): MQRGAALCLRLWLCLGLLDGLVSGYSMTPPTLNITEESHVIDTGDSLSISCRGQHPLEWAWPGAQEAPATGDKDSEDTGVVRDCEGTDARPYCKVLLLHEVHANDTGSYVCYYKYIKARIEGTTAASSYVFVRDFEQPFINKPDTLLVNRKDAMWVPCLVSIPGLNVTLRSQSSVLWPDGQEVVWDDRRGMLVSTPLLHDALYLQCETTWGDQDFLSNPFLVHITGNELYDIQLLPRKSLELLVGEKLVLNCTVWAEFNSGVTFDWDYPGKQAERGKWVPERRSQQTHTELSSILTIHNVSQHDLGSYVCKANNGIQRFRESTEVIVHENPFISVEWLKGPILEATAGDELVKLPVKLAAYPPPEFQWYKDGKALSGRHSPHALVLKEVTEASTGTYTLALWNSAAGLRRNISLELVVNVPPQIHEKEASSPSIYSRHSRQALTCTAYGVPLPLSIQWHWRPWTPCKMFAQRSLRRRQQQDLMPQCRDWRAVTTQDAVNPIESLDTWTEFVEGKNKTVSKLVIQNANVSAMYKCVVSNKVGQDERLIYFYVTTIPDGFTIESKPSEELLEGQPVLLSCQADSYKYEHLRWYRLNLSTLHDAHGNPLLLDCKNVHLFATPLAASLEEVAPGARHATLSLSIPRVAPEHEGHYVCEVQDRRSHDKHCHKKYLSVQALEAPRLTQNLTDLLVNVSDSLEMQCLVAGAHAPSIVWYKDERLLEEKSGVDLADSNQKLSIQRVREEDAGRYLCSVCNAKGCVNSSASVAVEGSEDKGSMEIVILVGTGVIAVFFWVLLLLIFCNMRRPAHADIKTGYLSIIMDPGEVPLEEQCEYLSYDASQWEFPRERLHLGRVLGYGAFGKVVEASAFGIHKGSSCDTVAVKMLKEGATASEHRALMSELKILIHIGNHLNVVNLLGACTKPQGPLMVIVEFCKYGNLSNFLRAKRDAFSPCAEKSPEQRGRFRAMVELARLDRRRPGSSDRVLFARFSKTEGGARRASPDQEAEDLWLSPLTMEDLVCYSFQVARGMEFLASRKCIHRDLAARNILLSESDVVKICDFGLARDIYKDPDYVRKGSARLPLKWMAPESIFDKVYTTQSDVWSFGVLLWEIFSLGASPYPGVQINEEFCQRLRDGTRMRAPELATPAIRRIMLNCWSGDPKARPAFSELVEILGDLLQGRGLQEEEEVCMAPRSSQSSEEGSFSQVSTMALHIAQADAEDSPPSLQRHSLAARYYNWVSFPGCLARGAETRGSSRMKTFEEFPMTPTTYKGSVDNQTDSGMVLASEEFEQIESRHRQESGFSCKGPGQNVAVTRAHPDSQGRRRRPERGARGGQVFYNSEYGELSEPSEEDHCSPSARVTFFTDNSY
inactive: [1] 0.006 | [2] -0.04 | [3] -0.031 | [4] 0.098 | [5] -0.408

DSN1 (UniProt Q9H410)
inactive: [1] -0.012 | [2] 0.053 | [3] 0.019 | [4] -0.013 | [5] 0.02

DTYMK (UniProt P23919)
UniProt P23919, sequence (P23919 whole entry, looked up): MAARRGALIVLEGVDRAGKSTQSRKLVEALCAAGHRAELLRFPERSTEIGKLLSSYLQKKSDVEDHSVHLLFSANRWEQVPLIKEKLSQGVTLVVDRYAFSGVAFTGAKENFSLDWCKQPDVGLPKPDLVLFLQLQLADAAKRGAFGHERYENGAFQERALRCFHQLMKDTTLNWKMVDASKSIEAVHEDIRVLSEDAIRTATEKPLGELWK
inactive: [1] -0.041 | [2] 0.014 | [3] -0.029 | [4] -0.096 | [5] 0.098

FXR1 (UniProt P51114)
inactive: [1] -0.028 | [2] -0.016 | [3] -0.009 | [4] 0.04 | [5] 0.027

FASTKD2 (UniProt Q9NYY8)
UniProt Q9NYY8, sequence (Q9NYY8 whole entry, looked up): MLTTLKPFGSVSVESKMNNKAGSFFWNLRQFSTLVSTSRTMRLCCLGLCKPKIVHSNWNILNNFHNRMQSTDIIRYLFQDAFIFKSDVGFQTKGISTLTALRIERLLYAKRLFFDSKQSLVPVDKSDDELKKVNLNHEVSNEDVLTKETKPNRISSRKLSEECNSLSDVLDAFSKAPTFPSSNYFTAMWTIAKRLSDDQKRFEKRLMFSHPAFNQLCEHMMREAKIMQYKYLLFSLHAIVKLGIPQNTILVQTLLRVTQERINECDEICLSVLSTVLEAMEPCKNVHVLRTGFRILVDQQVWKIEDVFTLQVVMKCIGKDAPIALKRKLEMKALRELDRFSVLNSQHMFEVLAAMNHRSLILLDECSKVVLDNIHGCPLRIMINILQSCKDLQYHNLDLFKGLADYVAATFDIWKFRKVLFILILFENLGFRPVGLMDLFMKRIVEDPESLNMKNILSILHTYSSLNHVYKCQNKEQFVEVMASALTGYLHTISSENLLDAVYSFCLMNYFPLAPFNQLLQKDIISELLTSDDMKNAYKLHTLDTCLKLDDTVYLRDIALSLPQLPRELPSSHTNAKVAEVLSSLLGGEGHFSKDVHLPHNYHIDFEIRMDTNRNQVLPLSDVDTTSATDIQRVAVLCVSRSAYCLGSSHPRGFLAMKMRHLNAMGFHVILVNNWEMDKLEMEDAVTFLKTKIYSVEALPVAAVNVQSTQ
inactive: [1] -0.013 | [2] 0.044 | [3] 0.018 | [4] 0.017 | [5] 0.002

ELAVL1 isoform 2 (UniProt Q15717)
UniProt Q15717, sequence (Q15717 whole entry, looked up): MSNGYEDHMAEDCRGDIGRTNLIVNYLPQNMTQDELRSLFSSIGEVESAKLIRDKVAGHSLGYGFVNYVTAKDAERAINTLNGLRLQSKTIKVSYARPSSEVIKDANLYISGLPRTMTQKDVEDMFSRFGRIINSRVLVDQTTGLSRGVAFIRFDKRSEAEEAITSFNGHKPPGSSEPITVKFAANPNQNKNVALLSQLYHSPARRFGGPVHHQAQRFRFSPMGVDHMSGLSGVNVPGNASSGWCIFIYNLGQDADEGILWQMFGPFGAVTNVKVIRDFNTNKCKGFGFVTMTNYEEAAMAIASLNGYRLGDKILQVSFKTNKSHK
inactive: [1] -0.038 | [2] 0 | [3] -0.017 | [4] 0.066 | [5] 0.052

FKBP1A (UniProt P62942)
UniProt P62942, sequence (P62942 whole entry, looked up): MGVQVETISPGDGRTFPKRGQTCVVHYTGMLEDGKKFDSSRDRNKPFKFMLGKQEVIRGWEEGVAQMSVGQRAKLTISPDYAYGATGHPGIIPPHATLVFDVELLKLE
inactive: [1] 0.011 | [2] -0.134 | [3] -0.069 | [4] -0.01 | [5] -0.214

GDPD1 (UniProt Q8N9F7)
inactive: [1] -0.047 | [2] 0.018 | [3] 0.117 | [4] 0.024 | [5] -0.036

EXOC3 (UniProt O60645)
inactive: [1] -0.026 | [2] -0.019 | [3] 0.053 | [4] -0.017 | [5] 0.08

FTSJ1 (UniProt Q9UET6)
inactive: [1] 0.016 | [2] 0.013 | [3] -0.025 | [4] -0.005 | [5] 0.048

GBF1 (UniProt Q92538)
inactive: [1] -0.044 | [2] 0 | [3] 0.005 | [4] 0.016 | [5] 0.011

EP300 (UniProt Q09472)
inactive: [1] -0.048 | [2] -0.013 | [3] 0.025 | [4] 0.005 | [5] -0.016

FAM83A (UniProt Q86UY5)
UniProt Q86UY5, sequence (Q86UY5 whole entry, looked up): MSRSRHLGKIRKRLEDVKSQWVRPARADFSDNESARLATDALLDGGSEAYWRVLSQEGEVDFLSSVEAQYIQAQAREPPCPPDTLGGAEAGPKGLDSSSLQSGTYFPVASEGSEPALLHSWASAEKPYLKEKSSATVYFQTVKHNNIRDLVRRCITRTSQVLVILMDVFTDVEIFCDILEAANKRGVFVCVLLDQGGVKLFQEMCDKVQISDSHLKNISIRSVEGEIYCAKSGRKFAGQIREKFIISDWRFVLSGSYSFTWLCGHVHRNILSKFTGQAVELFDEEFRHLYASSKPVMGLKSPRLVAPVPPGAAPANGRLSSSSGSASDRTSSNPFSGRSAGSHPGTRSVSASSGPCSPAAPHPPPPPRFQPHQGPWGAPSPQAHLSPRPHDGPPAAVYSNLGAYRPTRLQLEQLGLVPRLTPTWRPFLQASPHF
inactive: [1] 0.065 | [2] -0.023 | [3] 0.063 | [4] 0.11 | [5] -0.039

EMP3 (UniProt P54852)
UniProt P54852, sequence (P54852 whole entry, looked up): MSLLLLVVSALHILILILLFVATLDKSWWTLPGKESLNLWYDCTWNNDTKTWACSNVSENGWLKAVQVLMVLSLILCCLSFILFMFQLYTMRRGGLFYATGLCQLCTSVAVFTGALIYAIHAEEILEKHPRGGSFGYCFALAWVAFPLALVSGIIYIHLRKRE
inactive: [1] 0.026 | [2] -0.028 | [3] -0.038 | [4] -0.113 | [5] -0.345
